# Compounds with a hit are over-represented: about 8.7% of the library has one in this group of screens.
# BAZ2B block – BAZ2B (human) inhibition. hit rate 4.4% among 360,000. Q9UIF8. AlphaScreen BAZ2B-H3K14Ac peptide displacement. Potency, µM (top dose mostly 114 µM), for the others: at the top dose activity change, negative = inhibition, hits mostly inhibitors; further: on the % scale 0 is the no-effect control and ±100 the full control effect; nearly all actives have a fitted effect of over 60% in size
#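 AlphaScreen luminescence quantifies BAZ2B engagement of H3K14Ac peptide; the protein and biotinylated peptide are both at 50 nM final, buffer PBS pH 7.4 with 0.01% Tween-20, all steps at room temperature.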
# ALOX12 inh – blocks human arachidonate 12S-lipoxygenase. P18054. purified 12hLO, xylenol orange hydroperoxide absorbance. Potency, µM (doses to about 108 µM), for inactives: top-dose activity change, negative = inhibition, hits mostly inhibitors. hit rate 1.1% among 580,000. AID 1671190; further: on the % scale 0 is the no-effect control and ±100 the full control effect
#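 Purified human 12hLO at 150 nM in 25 mM Hepes, 0.01% Triton X-100, pH 7.0, preincubated 15 min at room temperature with compound. Reaction started with 40 uM arachidonic acid, 30 min at room temperature. Hydroperoxide measured by Fe-xylenol orange, 573/405 nm absorbance ratio.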
# Sfp PPTase inh – Sfp phosphopantetheinyl transferase inhibition; Potency, µM, without a hit: largest response in the series, negative = inhibition, actives largely listed as inhibitors; hit rate 3.5% among 310,000; Biochemical Sfp PPTase activity, qHTS;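 further: the enzyme is Sfp with the accession as filed and its product quenches rhodamine fluorescence; 0% = enzyme reaction without inhibitor and -100% = no enzyme wells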
#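 Buffer: 50 mM Hepes-Na pH 7.6, 10 mM MgCl2, 0.01% Nonidet P-40, 0.01% BSA. Enzyme 15 nM, pre-exposed to compound 15 min; substrates then added and fluorescence change tracked over 30 min.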
# HP1b chromo inh – HP1-beta chromodomain-methylated histone interaction inhibition. AlphaScreen HP1-beta / biotin-H3K9me3 peptide binding. Potency, µM (doses to about 114 µM), for the others: at the highest dose activity change, negative = inhibition, usual class: inhibitors. hit rate 0.56% among 390,000. P83916; further: nearly all actives have a fitted effect of over 70% in size
#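 HP1-beta protein (50 nM final) preincubated 30 min at room temperature with biotinylated H3(1-18)K9me3 peptide (50 nM) in PBS pH 7.4, 0.01% Tween-20, then compound added for 30 min. AlphaScreen streptavidin donor/nickel chelate acceptor beads (10 ug/mL final), 30 min dark, luminescence read.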
# JMJD2A Tudor inh – blocks the human JMJD2A Tudor domain | O75164 | AlphaScreen JMJD2A-Tudor / H3K4me3 peptide binding | Potency, µM (series often up to 114 µM), without a hit: top-dose activity change, negative = inhibition, most hits filed as inhibitors | hit rate 4.4% among 390,000 | AID 504339; further: on the % scale 0 is the no-effect control and ±100 the full control effect; nearly all actives have a fitted effect of over 50% in size
# G9a inh – G9a (human) methyltransferase inhibition; hit rate 8.8% among 350,000; G9a H3K9 monomethylation, AlphaScreen, 2 h; AID 504332; Potency, µM (top dose mostly 102 µM), without a hit: at the top dose activity, negative = inhibition, most hits filed as inhibitors; Q96KQ7; further: on the % scale 0 is the no-effect control and ±100 the full control effect; nearly all actives have a fitted effect of over 75% in size
#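 Methyltransferase reactions run at room temperature for 2 h (20 nM enzyme, 500 nM biotin-H3K9 peptide, 20 uM SAM) after a 15 min compound preincubation; product detected by AlphaScreen beads and anti-H3K9me1 antibody.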
# * = called active by the depositor; i = inactive; ? = inconclusive; · = no result shown; [ ] = remark or other dose. The call rests on the fitted dose curve; in most records, active means well fitted curve in the direction sought with a large enough effect; inconclusive means small, poorly fitted or top-dose-only effect, or another doubt; inactive means no such curve, though single readings can be large; an effect the other way counts as inactive or inconclusive. Potency means the concentration at half of the fitted maximal effect.
SMILES,BAZ2B block,ALOX12 inh,Sfp PPTase inh,HP1b chromo inh,JMJD2A Tudor inh,G9a inh
CC1(C)O[C@@H]2[C@H](O1)[C@@H](COS(=O)(=O)O)O[C@H]2n1c(=S)[nH]c2c(=O)[nH]c(N)nc21,-6%,?,·,-24%,20µM*,13%[2.33 µM]
O=C(CCSc1ccccc1)Nc1ccc(S(=O)(=O)N2CCOCC2)cc1,56µM*,-23%,-13%,49%,-24%,-46%
NNC(=O)c1oc2nc(-c3ccc(Cl)cc3)cc(-c3ccccc3)c2c1N,?,i,1%,15%,-32%,5%[2.33 µM]
CCCNC(=O)N1CCN(c2oc(-c3ccco3)nc2C#N)CC1,·,6%,·,·,·,·
Cc1ccc(NC(=S)NNC(C)(C)C)cc1,-27%,69%,8%,1%,-20%,45µM*
COC(CNC(=O)c1ccc(CNS(=O)(=O)c2ccc(C)cc2)cc1)OC,·,7%,·,·,·,·
CCOc1ccc(Nc2nc(N)c([N+](=O)[O-])c(N3CCN(C)CC3)n2)cc1,?,2%,12%,16%,-25%,79µM*
Cc1nnc(SCC(=O)Nc2sc3c(c2C#N)CCC(C)C3)n1Cc1ccccc1 (stereo not drawn),·,20µM*,·,·,·,·
O=C(Nc1ccc(N2CCCCC2)cc1)C1CCCN1S(=O)(=O)c1ccc(F)cc1 (stereo not drawn),?,388%,·,-11%,?,5%[12.7 µM]
CCOc1ccc(CCNC(=O)COC(=O)/C=C/c2ccc(C)o2)cc1OCC,-38%,?,56µM*,22%,-26%,?
CC(C)NC(=O)C1CC(=O)N(c2ccc(Br)cc2)C1 (stereo not drawn),·,8%,·,·,·,·
Cc1c(C(=O)NCc2ccccn2)sc2ccccc12,·,14%,·,·,·,·
COc1ccc(-c2nnc3n2-c2ccccc2SC3)cc1OC,?,?,79µM*,45%,-23%,?
COc1ccc(OC)c(Nc2nc(NCCC(C)C)nc(N)c2[N+](=O)[O-])c1,-32%,2%,8%,-25%,?,?
CN(C)Cc1ccc(CNC(=O)c2nccnc2N)cc1,·,-2%,·,·,·,·
CC1CCN(S(=O)(=O)c2ccc3c(c2)N(C)C(=O)CC(=O)N3C)CC1,-33%,-2%,-29%,12%,-2%,28µM*
CC1CC(OCC(O)C[N+]2(C)CCOCC2)CC(C)(C)C1 (stereo not drawn),11%,?,6%,?,-2%,40µM*
Cc1cc(N2CCCCCC2)n2nc(-c3ccccc3)c(C)c2n1,·,15%,·,·,·,·
Cc1nc2ccccc2c(=O)n1/N=C/c1ccc(O)c(O)c1O,?,i,7.1µM*,?,14µM*,1.3µM*
Cc1nc2scc(CC(=O)NCCC(C)C)n2c(=O)c1-c1cc(C)n(-c2ccc(F)cc2)n1,·,-7%,·,·,·,·
CCN(CC)CCNC(=O)c1ccc(NC(=O)c2ccc(C(=O)c3ccccc3)cc2)cc1,-17%,·,·,7%,-15%,7.1µM*
Cc1ccc(-c2c[n+](CC(=O)Nc3nc(-c4ccccc4)cs3)c3n2CCC3)cc1,-32%,?,-5%,1%,-24%,?
COc1ccc(-c2cc(C(=O)Nc3sc4c(c3C(N)=O)CCC(C)C4)no2)cc1 (stereo not drawn),0%,-1%,·,48%,1%,-1%[59 µM]
CN(Cc1ccccc1)C1=CC(=[N+]2CCCC2)CC(C)(C)C1,3%,?,-1%,?,8.9µM*,?
O=C(CCS(=O)(=O)c1ccc(Br)cc1)Nc1cc(F)ccc1F,45µM*,-26%,-5%,32µM*,-19%[57.1 µM],50µM*
SMILES,BAZ2B block,ALOX12 inh,Sfp PPTase inh,HP1b chromo inh,JMJD2A Tudor inh,G9a inh
O=C(NC1CCCC1)C(c1ccncc1)N(CC1CCCO1)C(=O)Cn1nnc(-c2cccs2)n1 (stereo not drawn),11%,-16%,7%,22%,-8%,50µM*
COc1ccc(-c2nncnn2)cc1,45µM*,·,-8%,-39%,?,?
O=C(COC(=O)c1cncc(Br)c1)Nc1nnc(-c2ccccc2)o1,·,7%,·,25%,50µM*,·
Cc1ccc(Cc2c(-c3ccccc3)nc3c(C)cc(Br)cn23)cc1,·,13%,·,·,·,·
CCC(=O)Nc1cccc(C2=NOC3(C2)C[C@@H](C(N)=O)N(C(=O)CC)C3)c1 (stereo partly drawn),-6%,1%,6%,26%,-15%,28%[59 µM]
O=C(C(NS(=O)(=O)c1cccs1)c1ccccc1)N1CCN(c2ccccc2)CC1 (stereo not drawn),?,-2%,2%,4%,?,45µM*
O=C(Nc1ccccc1)c1ccc(OCc2ccccc2)cc1,·,-21%,·,·,·,·
O=C(O)CCC(=O)N1N=C(c2ccc(Cl)cc2)CC1c1ccc2nccnc2c1 (stereo not drawn),·,7%,·,·,·,·
O=C1CC(c2ccc(O)c(O)c2)Oc2cc(O)cc(O)c21 (stereo not drawn),-11%,6.3µM*,-22%,-4%,79µM*,-44%[2.33 µM]
CN1CCN(c2ncc3nc(CCc4ccccc4)c(=O)n(Cc4cccs4)c3n2)CC1,·,?,28µM*,·,·,-7%[12.7 µM]
COc1ccc(C=NNc2ccc(S(=O)(=O)Nc3ccccc3C(=O)O)cc2[N+](=O)[O-])c(OC)c1,·,·,·,20µM*,35µM*,·
CN(C)CCCOC(=O)COc1ccccc1,·,-13%,·,·,·,·
Cc1sc2ncnc(N3CCC(C(=O)Nc4ccc(Cl)c(Cl)c4)CC3)c2c1C,1%,38%,·,40%,-5%,-1%[12.7 µM]
Oc1ccc(NC(=S)N=Nc2c(O)[nH]c3ccc(Br)cc23)cc1,20µM*,?,-14%,?,32µM*,?
CCCCn1c(SCC(=O)NCc2ccco2)nc2ccccc2c1=O,-2%,-3%,9%,24%,-20%,-68%
CCCCOc1c(CNC2(CO)CCCC2)cccc1OC,·,0%,·,·,·,·
O=[N+]([O-])c1ccc(Sc2n[nH]c(-c3ccccc3)n2)nc1,-4%,-27%,2%,33%,56µM*,?
CC(C)C(=O)N1N=C(c2cccs2)CC1c1ccc2nccnc2c1 (stereo not drawn),·,30%,·,·,·,·

# High-throughput results from PubChem.
